Each structure is given as a SMILES string. Values without a mark were called inactive. Activity calls are given as the source filed them. No stated cut-off is given here; in the data, active means fold change mostly below about -2 (no sharp cut-off); inactive means mostly above about -1.8.

This test can be described thus: TERT promoter activity modulators, primary screen, cell-based, luciferase reporter, human (AID 1259240). Conditions: A2780 TERT promoter luciferase reporter, 16 h; at 20 µM, fold versus average of vehicle-only wells.
Consider `COc1ccc(Nc2c(-c3ccc(N4CCOCC4)cc3)nc3ncccn23)cc1OC`, for which the fold change is -1.26.
As to `Cc1ccc(N2CC(O)=C(c3nc4ccccc4c(=O)[nH]3)C2=N)cc1C`, the compound was called inactive.
For `CC1(C)CNC(=O)c2sc(NC(=O)CN3CCOCC3)nc2C1`, the fold change is -1.75.
Still for that read-out and setting: next, `CCn1c2ccccc2c2nnc(SCC(=O)Nc3nnc(C(C)C)s3)nc21`: -1.93; `COc1ccccc1-c1nc(-c2ccccn2)no1`: -2.84 (active); `O=C(O)Cn1cc(/C=C2/C(=O)Nc3ccccc32)c2ccccc21`: 1.41.
Same read-out and setting: next, `CC(C)Oc1ccc(C2CC(=O)Nc3cc4c(cc32)OCCO4)cc1` (stereo not given): 1; `COc1cc(NC(=O)c2onc(C)c2Cl)cc(OC)c1OC`: 1.32; `c1cnc2c(SCc3cn4ccccc4n3)cccc2c1`: -1.15.
On the same count and under the same terms, next, `c1ccn2c(SCc3ccc4c(c3)OCCO4)nnc2c1`: 1.6; `CCCOc1ccc(Cc2nn3c(=O)/c(=C\c4cccc(OC(C)=O)c4)sc3nc2=O)cc1`: -1.43; `Cc1noc(C(=O)Nc2sc3c(c2C#N)CCC3)c1Cl`: 1.31.
As for `Cc1ccc(N2CN=c3s/c(=C4\C(=O)Nc5ccccc54)c(=O)n3C2)cc1`, the fold change is -1.33.
Still for that read-out and setting: next, `CC(C)C(NS(=O)(=O)c1cccc2nsnc12)C(=O)N1CCCCC1` (stereo not given): 1.43.
In the case of `CC(=O)Oc1ccccc1-c1nc2s/c(=C\c3cccc(Br)c3)c(=O)n2n1`, the fold change is 1.36.
As to `O=C(Cn1ncc2c3ccccc3n(Cc3ccc(Cl)cc3)c2c1=O)NC1CC1`, the fold change was -1.11.
On the same count and under the same terms, next, `Cc1cc(NC(=O)CSc2ncnc3ccccc23)no1`: 1.35; `CSCCC(C(=O)O)N1C(=O)/C(=C/c2cccnc2)SC1=S` (stereo not given): -1.77.
`NC(=O)c1sc2nc(C3CC3)cc(-c3ccc(Br)cc3)c2c1N`: the fold change is -1.28.
Still for that read-out and setting: next, `CC(C)NC(=O)Cn1ncc2c3ccccc3n(C)c2c1=O`: 1.04; `C=CCN1CN=C(NS(=O)(=O)c2ccc(C)cc2)NC1`: -1.75; `CCNc1nc(NCC)nc(OCCNS(=O)(=O)c2ccccc2)n1`: -1.79.
Still for that read-out and setting: next, `O=C(O)C1CCN(c2nc3ccccc3n2Cc2ccccc2F)CC1`: 1.02; `CCC(=O)N1CCc2cc(S(=O)(=O)CCC(=O)NCC3COc4ccccc4O3)ccc21` (stereo not given): -1.32.
The same measure, in the same setting: next, `O=C(CN1C(=O)c2ccccc2S1(=O)=O)N1CCN(c2cccc(Cl)c2)CC1`: -1.25.

These data come from PubChem BioAssay AID1259240 (Keith Lab, Institute of Cancer Science, University of …, 2017).
